# Laboratory results from the supplement of paper PMC8728848.
# Shown is part of a subset that was picked to be rich in the strongest signals.
# B1: Epa1 (Candida glabrata) (protein)
# chain: MGSSHHHHHHSSGLVPRGSHMTSSNDISLASKDPTTFPLGCSPDITTPKKGLSMELYSYDFRKKGSYPCWDAAYLDPNYPRTGYKSHRLLAKVDGVTGNINFYYHATKGCTPQLGHLPASYNYPKPLTMTNFTMLLYGYFRPKVTGFHTFTISADDLLFVNFGAGNAFDCCRRDSSADHFGNYQAYAIWGSKTAKDELTVHLDAGVYYPIRLFYNNREYDGALSFTFKTESNENTVSDFSEYFFSLDDTEEGCPGLISYD
# Legend:
# Test in all cases: glycan array binding signal (z-score within array); higher = stronger binding
# Details in all cases: glycan notation: IUPAC condensed, linker removed
# Fuc(a1-2)Gal = target: Fuc(a1-2)Gal
# Method in brief: (§1)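 The binding signal is a Z-score computed within each array and averaged over linkers. Arrays of the same protein sequence at different concentrations or buffers were also averaged together. Data originate from 3228 arrays in the Consortium for Functional Glycomics database, kept only where the protein sequence was available.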
# Fuc(a1-2)Gal(b1-3)GalNAc = target: Fuc(a1-2)Gal(b1-3)GalNAc
# Method in brief: as §1
# [1] = target: Fuc(a1-2)Gal(b1-4)GlcNAc(b1-2)Man(a1-3)[Fuc(a1-2)Gal(b1-4)GlcNAc(b1-2)Man(a1-6)]Man(b1-4)GlcNAc(b1-4)[Fuc(a1-6)]GlcNAc
# Method in brief: as §1
# Fuc(a1-2)[Gal(a1-3)]Gal = target: Fuc(a1-2)[Gal(a1-3)]Gal
# Method in brief: as §1
# [2] = target: Fuc(a1-2)[Gal(a1-3)]Gal(b1-3)GlcNAc(b1-2)Man(a1-3)[Fuc(a1-2)[Gal(a1-3)]Gal(b1-3)GlcNAc(b1-2)Man(a1-6)]Man(b1-4)GlcNAc(b1-4)GlcNAc
# Method in brief: as §1
# [3] = target: Fuc(a1-2)[GalNAc(a1-4)]Gal(b1-4)GlcNAc
# Method in brief: as §1
# Gal(b1-3)Gal = target: Gal(b1-3)Gal
# Method in brief: as §1
# Gal(b1-3)Gal(b1-4)GlcNAc = target: Gal(b1-3)Gal(b1-4)GlcNAc
# Method in brief: as §1
# Gal(b1-3)GalNAc = target: Gal(b1-3)GalNAc
# Method in brief: as §1
# Gal(b1-3)GalNAc(b1-3)Gal = target: Gal(b1-3)GalNAc(b1-3)Gal
# Method in brief: as §1
# [4] = target: Gal(b1-3)GalNAc(b1-4)Gal(b1-4)Glc
# Method in brief: as §1
# [5] = target: Gal(b1-3)GalNAc(b1-4)[Neu5Ac(a2-3)]Gal(b1-4)Glc
# Method in brief: as §1
# [6] = target: Gal(b1-3)GlcNAc(b1-2)Man(a1-3)[GlcNAc(b1-4)][Gal(b1-3)GlcNAc(b1-2)Man(a1-6)]Man(b1-4)GlcNAc(b1-4)GlcNAc
# Method in brief: as §1
# [7] = target: Gal(b1-3)[Neu5Ac(a2-6)]GalNAc
# Method in brief: as §1
# [8] = target: Gal(b1-3)[Neu5Ac(a2-6)]GlcNAc(b1-4)Gal(b1-4)Glc
# Method in brief: as §1
# [9] = target: Gal(b1-4)GalNAc(a1-3)[Fuc(a1-2)]Gal(b1-4)GlcNAc
# Method in brief: as §1
# Gal(b1-4)Glc6S = target: Gal(b1-4)Glc6S
# Method in brief: as §1
# [10] = target: Gal(b1-4)GlcNAc(b1-2)Man(a1-6)[Man(a1-3)]Man(b1-4)GlcNAc(b1-4)GlcNAc
# Method in brief: as §1
# [11] = target: Gal(b1-4)GlcNAc(b1-3)Gal(b1-3)GlcNAc
# Method in brief: as §1
# [12] = target: Gal(b1-4)GlcNAc(b1-3)Gal(b1-4)Glc
# Method in brief: as §1
# [13] = target: Gal(b1-4)GlcNAc(b1-3)Gal(b1-4)GlcNAc(b1-2)[Gal(b1-4)GlcNAc(b1-3)Gal(b1-4)GlcNAc(b1-6)]Man(a1-6)[Gal(b1-4)GlcNAc(b1-3)Gal(b1-4)GlcNAc(b1-2)Man(a1-3)]Man(b1-4)GlcNAc(b1-4)[Fuc(a1-6)]GlcNAc
# Method in brief: as §1
# [14] = target: Gal(b1-4)GlcNAc(b1-3)Gal(b1-4)GlcNAc(b1-3)Gal(b1-4)GlcNAc(b1-2)[Gal(b1-4)GlcNAc(b1-3)Gal(b1-4)GlcNAc(b1-3)Gal(b1-4)GlcNAc(b1-6)]Man(a1-6)[Gal(b1-4)GlcNAc(b1-3)Gal(b1-4)GlcNAc(b1-3)Gal(b1-4)GlcNAc(b1-2)Man(a1-3)]Man(b1-4)GlcNAc(b1-4)[Fuc(a1-6)]GlcNAc
# Method in brief: as §1
# [15] = target: Gal(b1-4)GlcNAc(b1-6)Gal(b1-4)GlcNAc
# Method in brief: as §1
# [16] = target: Gal(b1-4)GlcNAc(b1-6)[Gal(b1-3)]GalNAc
# Method in brief: as §1
# Gal(b1-6)Gal = target: Gal(b1-6)Gal
# Method in brief: as §1
# Gal3S(b1-4)GlcNAc = target: Gal3S(b1-4)GlcNAc
# Method in brief: as §1
# [17] = target: Gal3S(b1-4)[Fuc(a1-3)]GlcNAc6S
# Method in brief: as §1
# Gal6P(b1-4)GlcNAc = target: Gal6P(b1-4)GlcNAc
# Method in brief: as §1
# Gal6S(b1-3)GlcNAc6S = target: Gal6S(b1-3)GlcNAc6S
# Method in brief: as §1
# [18] = target: GalNAc(a1-3)GalNAc(b1-3)Gal(a1-4)Gal(b1-4)GlcNAc
# Method in brief: as §1
# [19] = target: GlcA3S(b1-3)Gal(b1-4)GlcNAc(b1-2)Man
# Method in brief: as §1
# [20] = target: GlcNAc(b1-3)Gal(b1-4)GlcNAc(b1-6)[Gal(b1-3)]GalNAc
# Method in brief: as §1
# Man(a1-2)Man(a1-3)Man = target: Man(a1-2)Man(a1-3)Man
# Method in brief: as §1
# [21] = target: Man(a1-3)[Man(a1-6)]Man(b1-4)GlcNAc(b1-4)[Fuc(a1-6)]GlcNAc
# Method in brief: as §1
# Man(b1-4)GlcNAc = target: Man(b1-4)GlcNAc
# Method in brief: as §1
# [22] = target: Neu5Ac(a2-3)Gal(b1-3)GlcNAc(b1-2)Man(a1-3)[Neu5Ac(a2-3)Gal(b1-3)GlcNAc(b1-2)Man(a1-6)]Man(b1-4)GlcNAc(b1-4)GlcNAc
# Method in brief: as §1
# [23] = target: Neu5Ac(a2-3)Gal(b1-3)GlcNAc(b1-6)GalNAc
# Method in brief: as §1
# [24] = target: Neu5Ac(a2-3)Gal(b1-4)GlcNAc(b1-3)Gal
# Method in brief: as §1
# [25] = target: Neu5Ac(a2-3)Gal(b1-4)GlcNAc(b1-3)Gal(b1-4)GlcNAc(b1-2)Man(a1-3)[Neu5Ac(a2-3)Gal(b1-4)GlcNAc(b1-3)Gal(b1-4)GlcNAc(b1-2)Man(a1-6)]Man(b1-4)GlcNAc(b1-4)GlcNAc
# Method in brief: as §1
# [26] = target: Neu5Ac(a2-3)Gal(b1-4)GlcNAc(b1-6)[Gal(b1-3)]GalNAc
# Method in brief: as §1
# [27] = target: Neu5Ac(a2-3)Gal(b1-4)[Fuc(a1-3)]GlcNAc(b1-2)Man
# Method in brief: as §1
# [28] = target: Neu5Ac(a2-3)Gal(b1-4)[Fuc(a1-3)]GlcNAc(b1-3)Gal(b1-4)GlcNAc
# Method in brief: as §1
# [29] = target: Neu5Ac(a2-3)[Neu5Ac(a2-6)]GalNAc
# Method in brief: as §1
# [30] = target: Neu5Ac(a2-6)Gal(b1-4)GlcNAc(b1-2)Man(a1-3)[GlcNAc(b1-4)][Neu5Ac(a2-6)Gal(b1-4)GlcNAc(b1-2)Man(a1-6)]Man(b1-4)GlcNAc(b1-4)GlcNAc
# Method in brief: as §1
# [31] = target: Neu5Ac(a2-6)Gal(b1-4)GlcNAc(b1-2)Man(a1-6)[Gal(b1-4)GlcNAc(b1-2)Man(a1-3)]Man(b1-4)GlcNAc(b1-4)GlcNAc
# Method in brief: as §1
# [32] = target: Neu5Ac(a2-6)Gal(b1-4)GlcNAc(b1-3)Gal(b1-4)GlcNAc(b1-3)Gal(b1-4)GlcNAc
# Method in brief: as §1
# [33] = target: Neu5Ac(a2-6)Gal(b1-4)GlcNAc(b1-3)Gal(b1-4)[Fuc(a1-3)]GlcNAc(b1-3)Gal(b1-4)[Fuc(a1-3)]GlcNAc
# Method in brief: as §1
# [34] = target: Neu5Ac(a2-6)Gal(b1-4)GlcNAc6S
# Method in brief: as §1
# [35] = target: Neu5Ac(b2-6)Gal(b1-4)GlcNAc
# Method in brief: as §1
# [36] = target: Neu5Gc(a2-8)Neu5Gc(a2-6)Gal(b1-4)GlcNAc
# Method in brief: as §1
binder,measurement,setting,value
B1,glycan array binding signal (z-score),Fuc(a1-2)Gal,-0.506
same,glycan array binding signal (z-score),Fuc(a1-2)Gal(b1-3)GalNAc,-0.25
same,glycan array binding signal (z-score),[1],-0.2
same,glycan array binding signal (z-score),Fuc(a1-2)[Gal(a1-3)]Gal,-0.213
same,glycan array binding signal (z-score),[2],-0.325
same,glycan array binding signal (z-score),[3],-0.299
same,glycan array binding signal (z-score),Gal(b1-3)Gal,3.63
same,glycan array binding signal (z-score),Gal(b1-3)Gal(b1-4)GlcNAc,8.5
same,glycan array binding signal (z-score),Gal(b1-3)GalNAc,3.51
same,glycan array binding signal (z-score),Gal(b1-3)GalNAc(b1-3)Gal,6.23
same,glycan array binding signal (z-score),[4],9.89
same,glycan array binding signal (z-score),[5],4.04
same,glycan array binding signal (z-score),[6],0.171
same,glycan array binding signal (z-score),[7],4.22
same,glycan array binding signal (z-score),[8],-0.213
same,glycan array binding signal (z-score),[9],-0.197
same,glycan array binding signal (z-score),Gal(b1-4)Glc6S,0.304
same,glycan array binding signal (z-score),[10],-0.169
same,glycan array binding signal (z-score),[11],-0.155
same,glycan array binding signal (z-score),[12],0.551
same,glycan array binding signal (z-score),[13],3.08
same,glycan array binding signal (z-score),[14],3.06
same,glycan array binding signal (z-score),[15],3.12
same,glycan array binding signal (z-score),[16],4.02
same,glycan array binding signal (z-score),Gal(b1-6)Gal,0.429
same,glycan array binding signal (z-score),Gal3S(b1-4)GlcNAc,-0.442
same,glycan array binding signal (z-score),[17],-0.394
same,glycan array binding signal (z-score),Gal6P(b1-4)GlcNAc,-0.272
same,glycan array binding signal (z-score),Gal6S(b1-3)GlcNAc6S,-0.014
same,glycan array binding signal (z-score),[18],-0.312
same,glycan array binding signal (z-score),[19],-0.3
same,glycan array binding signal (z-score),[20],1.03
same,glycan array binding signal (z-score),Man(a1-2)Man(a1-3)Man,-0.318
same,glycan array binding signal (z-score),[21],-0.271
same,glycan array binding signal (z-score),Man(b1-4)GlcNAc,-0.281
same,glycan array binding signal (z-score),[22],-0.325
same,glycan array binding signal (z-score),[23],-0.293
same,glycan array binding signal (z-score),[24],-0.288
same,glycan array binding signal (z-score),[25],-0.257
same,glycan array binding signal (z-score),[26],1.45
same,glycan array binding signal (z-score),[27],-0.346
same,glycan array binding signal (z-score),[28],-0.214
same,glycan array binding signal (z-score),[29],-0.328
same,glycan array binding signal (z-score),[30],-0.32
same,glycan array binding signal (z-score),[31],-0.14
same,glycan array binding signal (z-score),[32],-0.267
same,glycan array binding signal (z-score),[33],-0.272
same,glycan array binding signal (z-score),[34],-0.335
same,glycan array binding signal (z-score),[35],-0.248
same,glycan array binding signal (z-score),[36],-0.309
